Consider 39 compounds from ChEMBL document CHEMBL3988442, “University of Dundee, Small-Polar-MMV Screening Library” (2021).

Structures are written as SMILES.

For the test, the target named is T1, Arginase-2, mitochondrial (Homo sapiens) (UniProt P78540).
T1 sequence (whole entry): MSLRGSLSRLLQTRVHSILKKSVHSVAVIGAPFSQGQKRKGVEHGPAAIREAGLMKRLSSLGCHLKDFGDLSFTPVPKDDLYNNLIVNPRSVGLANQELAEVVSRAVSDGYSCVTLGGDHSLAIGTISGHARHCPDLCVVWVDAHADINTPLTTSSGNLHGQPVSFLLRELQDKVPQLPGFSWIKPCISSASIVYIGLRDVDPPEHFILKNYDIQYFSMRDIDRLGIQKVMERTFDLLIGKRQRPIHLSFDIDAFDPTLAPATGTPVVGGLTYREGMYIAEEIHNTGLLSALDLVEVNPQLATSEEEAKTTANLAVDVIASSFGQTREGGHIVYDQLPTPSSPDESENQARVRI
The test is described as follows: in vitro enzyme assay to detect the production of urea directly proportional to the activity of Arginase II. In kind it is functional. Details: scale not given: in the data most compounds retested in dose-response had high values. The conditions noted are these: 30 µM.
As to `O=C(Cn1nc2c(cc1=O)CCCC2)NC(C(=O)O)c1ccccc1` (centres undefined), the Percent Effect is -2.7%.
For `COc1ccc2c(c1)OCC(CNC(=O)NC(C)(C)C)C2` (centres undefined) the value was 5.95%; for `c1ccc(OC2COC3(CCN(Cc4ccccn4)CC3)C2)cc1` (centres undefined), 0.54%.
For `CCc1nc(C)c(C(=O)NCC2COc3cc(OC)ccc3C2)o1` (centres undefined) the value was 5.95%; for `COc1ccc(-c2nc(CN3CC(n4cccn4)C3)no2)cc1`, 0.54%.
For `COc1ccc2c(c1)OCC(CNC(=O)c1ccc3[nH]nnc3c1)C2` (centres undefined) the value was 8.11%; for `Cc1ncsc1C(=O)N1CCCC(c2nccn2Cc2cscn2)C1` (centres undefined), 10.3%; for `CCn1ccnc1C1CCCN(C(=O)c2sc(C)nc2C)C1` (centres undefined), 2.7%.
Consider `c1ccc(O[C@H]2CO[C@@]3(CCN(Cc4ccc5c(c4)OCO5)C3)C2)nc1`, for which the Percent Effect came to 7.03%.
The figure for `CCCc1n[nH]cc1C(=O)NCC1COc2cc(OC)ccc2C1` (centres undefined) is 8.11%.
Regarding `CN(C)C(=O)[C@@H]1CCO[C@@H]2CCN(CCOCc3ccccc3)C[C@H]21`, the Percent Effect came to 2.7%.
The figure for `CNC(=O)[C@H]1C[C@@H]2CN(C(=O)c3ccccn3)C[C@@H]2N1S(C)(=O)=O` is 8.11%.
For `CC(=O)N1CCN(C(=O)Cn2ccc3c(Cl)cccc32)CC1` the value was 2.7%; for `CCCS(=O)(=O)N1C[C@H](N(C)Cc2ccco2)[C@@H]2OCCC[C@@H]21`, 11.3%.
The figure for `O=C(NC1CC1)[C@@H]1CCO[C@@H]2CCN(CCc3ccccc3)C[C@@H]21` is 10.3%; for `Cc1nn(CCO)c(C)c1CNC1CCOc2ccccc21` (centres undefined) it is -9.19%.
With `COCc1ccc(C(=O)N(CCC#N)Cc2ccccn2)cc1`, the Percent Effect came to 0.54%.
In the case of `CCCn1c(NCCc2ccccc2)nc2c(C)nn(C)c2c1=O`, the Percent Effect stood at 1.62%.
The figure for `Cc1noc(C)c1CN1CCC[C@]2(C[C@@H](Oc3ccccn3)CO2)C1` is -26.5%.
Consider `OC(CN(Cc1ccccc1)Cc1cccnc1)c1cccs1` (centres undefined), for which the Percent Effect was -5.95%.
The figure for `CCC(C(=O)NCc1ccncc1)N(c1ccccc1)S(C)(=O)=O` (centres undefined) is 5.95%; for `CCC(C(=O)NCc1cccnc1)N(c1cccc(C)c1)S(C)(=O)=O` (centres undefined) it is -0.54%.
The figure for `Cc1cc(C(=O)N2CCCC(c3nccn3Cc3cscn3)C2)on1` (centres undefined) is 9.19%.
The figure for `COc1ccccc1Oc1ncccc1CNC(=O)[C@H](N)CC(C)(C)C` is 10.3%.
For `Cc1ccc2c(c1)CCC2NCc1c(C)nn(CCO)c1C` (centres undefined), the Percent Effect worked out at 3.78%.
For the compound `Cn1cc(CN2C[C@@H]3COC[C@]3(C(=O)NCc3cccs3)C2)cn1`, the Percent Effect was determined as 4.87%.
As for `O=C(Cn1nc2c(cc1=O)CSCC2)N[C@@H](Cc1ccccc1)C(=O)O`, the Percent Effect worked out at 11.3%.
The figure for `CNC(=O)CCNC(=O)c1cc(Br)c2c(c1)OCCO2` is -10.3%; for `COc1ccc(C(=O)N2C[C@@H](C(=O)O)[C@H](c3ccccc3)C2)c(C)c1` it is -7.03%.
For `Cc1cc(CN(Cc2ccccc2)CC(O)c2cccs2)on1` (centres undefined) the value was 3.78%.
Turning to `CN(C)C(=O)CN1CCC(c2cncc(-c3cccc(Cl)c3)n2)CC1`, the Percent Effect was -0.54%.
As for `CCn1c(NCc2ccccn2)nc2c(C)nn(C)c2c1=O`, the Percent Effect was -5.95%.
For `COCCCC1CCCN(C(=O)CCc2csc(N)n2)C1` (centres undefined) the value was 3.78%; for `O=C(NCC1CC1)[C@@H]1CCO[C@@H]2CCN(CCc3ccccc3)C[C@H]21`, 1.62%; for `CNC(=O)[C@@H]1C[C@H]2CN(C(=O)c3ccco3)C[C@H]2N1C(C)C`, 9.19%.
As to `CC(C)CN1CCC(NC(=O)c2ccc(F)cc2Cl)CC1`, the Percent Effect was determined as 5.95%.
The figure for `Cn1cc(CC2CCN(C(=O)NCc3csc(C4CC4)n3)C2)cn1` (centres undefined) is 7.03%; for `CC(C)c1ncc(CN2CCOC(C(=O)Nc3ccccc3)C2)cn1` (centres undefined) it is 3.78%; for `CN(CC(=O)N1CCCC1c1noc(C2CC2)n1)S(C)(=O)=O` (centres undefined) it is 3.78%.
